Results filed as inconclusive are left out. The source made the active and inactive calls. Unless noted, calls come from the whole dose curve; as a rule, active = well fitted curve in the direction sought with a large enough effect; inconclusive = small, poorly fitted or top-dose-only effect, or another doubt; inactive = no such curve, though single readings can be large; an effect the other way counts as inactive or inconclusive.

Assay [1] in a line: Confirmation and Secondary Assay for Modulators of Hemoglobin Beta Chain Splicing at IVS2 654 locus (AID 910).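 Note: per-well total GFP intensity by laser scanning cytometry after 2-day treatment.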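 Note: potency is the fitted concentration of half-maximal effect; potency of activators that raise GFP signal by restoring correct splicing.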 The essentials: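 HeLa cells stably carrying EGFP interrupted by mutant beta-globin IVS2-654 intron (CMV-driven) were treated with compound for 2 days at 37C; corrected splicing was scored as total peak GFP intensity per well (488 nm excitation, 500-520 nm emission).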

Assay [2] is described as follows: Confirmation and Secondary Assay for Modulators of Hemoglobin Beta Chain Splicing at IVS2 705 locus (AID 930).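 Note: GFP fluorescence per well restored by corrected splicing of the IVS2-705 intron in EGFP.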 Note: potency is the fitted concentration of half-maximal effect. The essentials: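 Splice-correction reporter: EGFP cDNA split by beta-globin intron 2 bearing the 705 mutation, stably in HeLa. Compound incubation 2 days, 37C; fluorescent objects 5-250 µm summed per well.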
Assay [3] deals with DNA dC->dU-editing enzyme APOBEC-3G (Homo sapiens) (UniProt Q9HC16). In words: qHTS for inhibitors of Vif-A3G interactions: Validation (AID 588379). Note: 0% is about no effect. Put shortly:
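Yellow fluorescence (Ex 488, Em 500-530) of Vif-coexpressing HeLa A3G-eYFP cells, scanned by Acumen cytometer, reports blocked A3G degradation. Cells plated at 700/well overnight at 37 deg C before compound addition, then a further overnight compound incubation at 37 deg C.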

The nature of assay [4]: qHTS profiling of the MIPE4 collection as inhibitors of Plasmodium falciparum (3D7) proliferation (AID 743344; call rule not given here;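 note: scaled between DMSO vehicle wells and 0.29 µM artemisinin as full inhibition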). Conditions: P. falciparum 3D7 in erythrocytes, SYBR Green DNA fluorescence, 72 h; at 28.5 µM (top of the series). The essentials: (§1)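 Parasite DNA was quantified by SYBR Green I fluorescence (ex 485, em 535 nm) after overnight lysis in saponin/Triton buffer at room temperature. Cultures at 0.3% parasitemia and 2.5% hematocrit were first exposed to compound for 72 h at 37 C; signals were normalised to artemisinin (0.29 uM) and vehicle wells.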
For orientation: In qHTS, concentration-response curves come from the screen itself.

A short description of assay [5]: qHTS profiling of the MIPE4 collection as inhibitors of Plasmodium falciparum (DD2) proliferation (AID 743345; call rule not given here). Conditions: P. falciparum Dd2 in erythrocytes, SYBR Green DNA, 72 h; at 28.5 µM (top of the series). The essentials:
as §1

The nature of assay [6]: qHTS profiling of the MIPE4 collection as inhibitors of Plasmodium falciparum (DD2) proliferation (Rep 2) (AID 743346; call rule not given here). The note with it: P. falciparum Dd2 in erythrocytes, SYBR Green DNA, 72 h; at 28.5 µM (top of the series). Put shortly:
as §1

Assay [7] is described as follows: qHTS profiling of the MIPE4 collection as inhibitors of Plasmodium falciparum (HB3) proliferation (AID 743347; call rule not given here;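 note: plate controls were DMSO vehicle wells for no effect and artemisinin wells for full effect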). The note with it: P. falciparum HB3 in erythrocytes, SYBR Green DNA, 72 h; at 28.5 µM (top of the series). Put shortly:
as §1

The target of assay [8] is Cytochrome P450 2D6 (Homo sapiens) (UniProt P10635). Briefly: qHTS Assay for Inhibitors and Substrates of Cytochrome P450 2D6 (AID 891). Note: potency is the fitted concentration of half-maximal effect; nearly all actives have a fitted effect of over 60% in size. Put shortly: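 Luminescent read-out of luciferin formed by 5 nM human CYP2D6 demethylating 30 uM Luciferin-ME EGE (Km level) over 60 min at room temperature after NADPH regeneration addition. Data normalized to full inhibition by 1.43 uM quinidine.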
Chain of Cytochrome P450 2D6 (Homo sapiens) (P10635 whole entry, looked up): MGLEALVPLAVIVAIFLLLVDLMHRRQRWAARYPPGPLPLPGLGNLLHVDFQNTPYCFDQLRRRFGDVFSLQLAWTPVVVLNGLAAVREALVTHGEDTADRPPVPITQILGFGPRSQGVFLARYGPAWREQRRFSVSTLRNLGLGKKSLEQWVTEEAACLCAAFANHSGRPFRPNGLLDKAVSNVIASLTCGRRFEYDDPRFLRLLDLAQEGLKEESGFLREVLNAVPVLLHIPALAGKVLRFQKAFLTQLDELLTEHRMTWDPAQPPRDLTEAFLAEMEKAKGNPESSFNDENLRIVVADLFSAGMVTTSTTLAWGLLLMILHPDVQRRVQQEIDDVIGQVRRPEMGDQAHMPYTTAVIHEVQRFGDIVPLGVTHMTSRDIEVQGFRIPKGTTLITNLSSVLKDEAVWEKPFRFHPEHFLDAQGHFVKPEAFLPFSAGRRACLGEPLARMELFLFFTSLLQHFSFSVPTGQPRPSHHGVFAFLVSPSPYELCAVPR

Chain of DNA dC->dU-editing enzyme APOBEC-3G (Homo sapiens) (Q9HC16 whole entry, looked up): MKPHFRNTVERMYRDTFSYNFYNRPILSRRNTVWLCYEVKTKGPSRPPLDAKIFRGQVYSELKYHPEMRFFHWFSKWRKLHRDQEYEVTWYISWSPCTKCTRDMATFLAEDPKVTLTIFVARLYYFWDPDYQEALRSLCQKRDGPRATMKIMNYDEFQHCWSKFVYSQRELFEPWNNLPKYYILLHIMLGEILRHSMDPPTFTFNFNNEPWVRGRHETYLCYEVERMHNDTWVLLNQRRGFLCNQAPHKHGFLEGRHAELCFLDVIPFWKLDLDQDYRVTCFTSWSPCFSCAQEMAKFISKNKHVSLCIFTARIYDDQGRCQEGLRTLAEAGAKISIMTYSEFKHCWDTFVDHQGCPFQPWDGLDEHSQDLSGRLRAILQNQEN

With `S=C1NC=NC2N=CNC12` (stereo unspecified), the Potency in assay [1] and in assay [2] was 3.16 µM (active) throughout.
On to `CC(C)=CCCC(C)CCO` (stereo unspecified), for which, in assay [3], the call was inactive.
Take `COc1c2ccoc2cc2oc(=O)ccc12`: the Potency result in assay [1] and in assay [2] was “inactive” in each case. Moreover, the call in assay [3] was inactive.
The compound `Nc1cccc(-c2csc(NC(=O)CCCCCCC(=O)NO)n2)c1` came in with a parasite growth, % of DMSO control in assay [4] of 5.04%. In assay [5], the parasite growth remaining, % of DMSO control (lower = more inhibition) amounted to 7.08%. In assay [6], this compound displayed a parasite growth, % of control (lower = inhibition) of 11.6%. This compound also registered a growth, % of control in assay [7] of 8.11%.
With `COc1ccc2[nH]cc(CCNc3ncncc3-c3ccccc3C(F)(F)F)c2c1`, in assay [8], the Potency was 2 µM (active).

(Values after PubChem BioAssay (NCATS).)
